The source made the active and inactive calls. Unless noted, the call rests on the fitted dose curve; in most records, active means well fitted curve in the direction sought with a large enough effect in the repeat runs; inconclusive means weak or mixed curves; inactive means no such curve, though single readings can be large; an effect the other way counts as inactive or inconclusive.
Legend:
[1] = qHTS assay to test for compound auto fluorescence at 535 nm (green) in HEK293 cells (AID 720680); further: potency means the concentration at half of the fitted maximal effect
[2] = qHTS assay to test for compound auto fluorescence at 460 nm (blue) in HEK293 cell free culture (AID 720681)
How it was run: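 Test compounds were pinned into cell-free culture medium (DMEM with 10% FBS) and fluorescence was read directly at Ex/Em 405/460 nm. Signals were expressed as fluorescence equivalents of triamterene, with DMSO vehicle as control.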

[3] = qHTS assay to test for compound auto fluorescence at 535 nm (green) in HEK293 cell free culture (AID 720682); further: potency means the concentration at half of the fitted maximal effect
How it was run: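 Each library compound, or DMSO control, is added by pintool to medium alone, comprising DMEM and 10% FBS. Emission at 535 nm following 485 nm excitation is quantified against fluorescein.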

[4] = qHTS assay to test for compound auto fluorescence at 460 nm (blue) in HepG2 cell free culture (AID 720685)
How it was run: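 Compound (23 nL) or DMSO pinned into cell-free MEM with 10% FBS; blue fluorescence read at 405/460 nm excitation/emission, expressed as auto-fluorescence equivalency to triamterene.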

[5] = qHTS assay to test for compound auto fluorescence at 535 nm (green) in HepG2 cell free culture (AID 720686); further: potency means the concentration at half of the fitted maximal effect
[6] = qHTS assay to test for compound auto fluorescence at 460 nm (blue) in HepG2 cells (AID 720687)
How it was run: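 Cells (2,000/well in MEM with 10% FBS) attached overnight at 37 C, then were exposed to compound or DMSO for 1 hr at 37 C, 5% CO2. Fluorescence read at Ex/Em 405/460 nm, expressed as triamterene-equivalent signal.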

[7] = qHTS assay to identify small molecule antagonists of the glucocorticoid receptor (GR) signaling pathway - cell viability counter screen (AID 720693); further: nearly all actives have a fitted effect of over 55% in size
[8] = qHTS assay for identifying genotoxic compounds that show differential cytotoxicity against isogenic chicken DT40 cell lines with known DNA damage response pathways - wild type cell line (AID 743012); further: nearly all actives have a fitted effect of over 60% in size; further: potency means the concentration at half of the fitted maximal effect
How it was run: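 Wild type DT40, 300 cells/well, ~0.5 h settle at 37 C/5% CO2; compounds in DMSO added by pintool; 40 h at 37 C/5% CO2; CellTiter-Glo, 30 min RT; luminescence.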

[9] = qHTS assay for identifying genotoxic compounds that show differential cytotoxicity against isogenic chicken DT40 cell lines with known DNA damage response pathways - Rad54/Ku70 mutant cell line (AID 743015); further: nearly all actives have a fitted effect of over 60% in size; further: potency means the concentration at half of the fitted maximal effect
[10] = qHTS assay to identify small molecule antagonists of the androgen receptor (AR) signaling pathway - cell viability counter screen (AID 743033; further: nearly all actives have a fitted effect of over 45% in size; further: potency means the concentration at half of the fitted maximal effect)
[11] = biological target: Androgen receptor (Homo sapiens) (UniProt P10275); test: qHTS assay to identify small molecule agonists of the androgen receptor (AR) signaling pathway using the MDA cell line (AID 743040; further: nearly all actives have a fitted effect of over 20% in size; further: potency means the concentration at half of the fitted maximal effect)
Sequence of Androgen receptor (Homo sapiens) (P10275 whole entry, looked up): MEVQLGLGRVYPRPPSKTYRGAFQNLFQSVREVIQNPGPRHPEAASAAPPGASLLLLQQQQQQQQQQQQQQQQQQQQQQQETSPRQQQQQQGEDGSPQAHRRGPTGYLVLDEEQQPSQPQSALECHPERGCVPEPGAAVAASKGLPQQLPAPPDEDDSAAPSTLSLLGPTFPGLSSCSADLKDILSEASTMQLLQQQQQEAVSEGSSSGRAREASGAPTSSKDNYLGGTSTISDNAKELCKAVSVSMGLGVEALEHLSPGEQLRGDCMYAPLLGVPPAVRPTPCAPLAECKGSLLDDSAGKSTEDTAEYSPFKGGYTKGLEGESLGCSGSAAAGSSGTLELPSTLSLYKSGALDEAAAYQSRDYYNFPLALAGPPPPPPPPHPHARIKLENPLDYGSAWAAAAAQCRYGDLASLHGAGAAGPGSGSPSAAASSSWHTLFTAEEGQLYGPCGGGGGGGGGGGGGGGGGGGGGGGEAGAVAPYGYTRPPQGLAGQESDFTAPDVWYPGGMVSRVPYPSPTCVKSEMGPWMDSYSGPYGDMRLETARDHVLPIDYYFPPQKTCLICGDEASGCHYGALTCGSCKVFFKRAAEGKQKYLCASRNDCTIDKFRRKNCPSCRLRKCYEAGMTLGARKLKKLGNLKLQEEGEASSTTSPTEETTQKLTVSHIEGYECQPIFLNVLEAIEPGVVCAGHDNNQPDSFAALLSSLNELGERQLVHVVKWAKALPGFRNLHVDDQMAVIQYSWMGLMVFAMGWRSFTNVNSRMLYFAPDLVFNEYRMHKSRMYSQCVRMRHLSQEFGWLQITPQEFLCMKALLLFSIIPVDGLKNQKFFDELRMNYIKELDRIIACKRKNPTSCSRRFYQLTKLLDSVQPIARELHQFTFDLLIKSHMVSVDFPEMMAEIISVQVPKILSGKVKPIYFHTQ
How it was run: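 Luminescence from ONE-Glo, read after 30 min at room temperature, reflects MMTV-driven luciferase in MDA-kb2 cells (AR- and GR-responsive). Treatment lasted 16 h at 37C, 0% CO2.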

[12] = biological target: Androgen receptor (Homo sapiens) (UniProt P10275); test: qHTS assay to identify small molecule antagonists of the androgen receptor (AR) signaling pathway using the MDA cell line (AID 743042; further: nearly all actives have a fitted effect of over 55% in size)
How it was run: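 MDA-kb2 cells (human breast carcinoma, stably carrying an MMTV-luciferase reporter responsive to AR and GR) were plated at 3,000 cells/well and preincubated 5 hr at 37C, then given compound plus R1881 agonist for 16 h. ONE-Glo luminescence was read.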

[13] = qHTS assay to test for compound auto fluorescence at 590 nm (red) in HepG2 cell free culture (AID 720684)
How it was run: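 Measured in medium alone (MEM containing 10% FBS) following pintool addition of compound; emission at 590 nm with 540 nm excitation, referenced to Rose Bengal sodium.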

[14] = biological target: Glucocorticoid receptor (Homo sapiens) (UniProt P04150); test: qHTS assay to identify small molecule agonists of the glucocorticoid receptor (GR) signaling pathway (AID 720691; active means well fitted activation curve with a large enough effect in the signal ratio in the repeat runs, not every such curve was filed as active; inconclusive means weak or mixed curves, or effect the other way; inactive means no such curve, though single readings can be large or run the other way; the % refers to the signal ratio; further: potency means the concentration at half of the fitted maximal effect); settings: GR-bla HeLa, beta-lactamase reporter ratio, 18 h; activation: at 62.4 µM (top of the series)
Sequence of Glucocorticoid receptor (Homo sapiens) (P04150 whole entry, looked up): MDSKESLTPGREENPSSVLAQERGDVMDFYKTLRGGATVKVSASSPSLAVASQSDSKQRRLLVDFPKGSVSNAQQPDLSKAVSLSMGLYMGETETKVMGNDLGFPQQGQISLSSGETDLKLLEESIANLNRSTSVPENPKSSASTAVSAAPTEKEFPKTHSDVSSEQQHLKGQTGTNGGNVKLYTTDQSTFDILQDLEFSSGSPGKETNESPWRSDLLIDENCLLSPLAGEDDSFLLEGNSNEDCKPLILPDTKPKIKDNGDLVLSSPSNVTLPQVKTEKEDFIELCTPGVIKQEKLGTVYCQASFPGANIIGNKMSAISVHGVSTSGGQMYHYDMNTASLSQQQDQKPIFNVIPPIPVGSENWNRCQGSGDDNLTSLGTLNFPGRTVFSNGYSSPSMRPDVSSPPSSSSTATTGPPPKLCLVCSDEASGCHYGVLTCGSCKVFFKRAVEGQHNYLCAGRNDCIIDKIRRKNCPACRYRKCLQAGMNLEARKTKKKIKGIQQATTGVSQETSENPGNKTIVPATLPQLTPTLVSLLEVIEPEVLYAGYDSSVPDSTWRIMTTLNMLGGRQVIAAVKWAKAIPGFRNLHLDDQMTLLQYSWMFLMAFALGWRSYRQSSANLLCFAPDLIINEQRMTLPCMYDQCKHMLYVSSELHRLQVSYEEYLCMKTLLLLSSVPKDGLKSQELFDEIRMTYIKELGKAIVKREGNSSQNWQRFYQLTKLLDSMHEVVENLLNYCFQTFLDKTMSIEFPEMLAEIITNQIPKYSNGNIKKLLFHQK
How it was run: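 Fluorescence intensity from LiveBLAzer B/G FRET substrate (2 h, room temperature) reports beta-lactamase expression driven by the glucocorticoid response element in GR-bla HeLa cells after 18 h compound exposure at 37 C.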

[15] = biological target: Androgen receptor (Homo sapiens) (UniProt P10275); test: qHTS assay to identify small molecule agonists of the androgen receptor (AR) signaling pathway (AID 743036; active means well fitted activation curve with a large enough effect in the signal ratio in the repeat runs, with a control signal flat, not every such curve was filed as active; inconclusive means weak or mixed curves, or effect the other way; inactive means no such curve, though single readings can be large or run the other way; the % refers to the signal ratio; further: potency means the concentration at half of the fitted maximal effect)
How it was run: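 Following a 4 h settling period, AR-UAS-bla HEK293 cells were dosed with compounds for 16 h at 37C. A 2 h room-temperature incubation with LiveBLAzer B/G FRET substrate preceded the fluorescence measurement.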

[16] = qHTS assay to identify small molecule antagonists of the androgen receptor (AR) signaling pathway using the MDA cell line - cell viability counter screen (AID 743041; further: nearly all actives have a fitted effect of over 45% in size)
How it was run: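 Viability counter screen run alongside the AR antagonist reporter: cells seeded 5 h before compound, R1881 added, 16 h incubation at 37C without CO2, fluorescent CellTiter-Fluor signal quantified.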

[17] = qHTS assay for identifying genotoxic compounds that show differential cytotoxicity against isogenic chicken DT40 cell lines with known DNA damage response pathways - Rev3 mutant cell line (AID 743014); further: nearly all actives have a fitted effect of over 55% in size; further: potency means the concentration at half of the fitted maximal effect
[18] = biological target: Androgen receptor (Homo sapiens) (UniProt P10275); test: qHTS assay to identify small molecule antagonists of the androgen receptor (AR) signaling pathway (AID 743035; active means well fitted inhibition curve with a large enough effect in the signal ratio in the repeat runs, not every such curve was filed as active; inconclusive means weak or mixed curves, or effect the other way; inactive means no such curve, though single readings can be large or run the other way; the % refers to the signal ratio; further: potency means the concentration at half of the fitted maximal effect)
How it was run: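 Fluorescence from a beta-lactamase FRET substrate (LiveBLAzer B/G, 2 h, room temperature) measured inhibition of R1881-stimulated signaling in GeneBLAzer AR-UAS-bla HEK293 cells exposed to compound for 16 h at 37C.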

[19] = biological target: Glucocorticoid receptor (Homo sapiens) (UniProt P04150); test: qHTS assay to identify small molecule antagonists of the glucocorticoid receptor (GR) signaling pathway (AID 720692; active means well fitted inhibition curve with a large enough effect in the signal ratio in the repeat runs, not every such curve was filed as active; inconclusive means weak or mixed curves, or effect the other way; inactive means no such curve, though single readings can be large or run the other way; the % refers to the signal ratio)
How it was run: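 HeLa GR-bla cells; cmpd + dex 5 nM final, 18 h 37 C; LiveBLAzer B/G FRET substrate 2 h RT; fluorescence intensity read. Antagonist mode, qHTS.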

[20] = qHTS assay to test for compound auto fluorescence at 590 nm (red) in HEK293 cell free culture (AID 720683)
How it was run: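 Tox21 10K library compounds were pinned into cell-free DMEM with 10% FBS and fluorescence was read at excitation 540 nm. Activity is expressed as Rose Bengal sodium equivalency.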
On the % scale 0 is the no-effect control and ±100 the full control effect; tags describe the fitted curve by direction and shape or compound fluorescence and quenching.

O=C(O)CN(CC(=O)O)CC1=CC2C(=CC1=O)Oc1cc(O)c(CN(CC(=O)O)CC(=O)O)cc1C21OC(=O)c2ccccc21 (configuration not stated)
active: Potency [1] 11.2 µM [fluorescent] | Potency [3] 11.2 µM [fluorescent] | Potency [5] 11.2 µM [fluorescent]
inactive: Potency [2] | outcome [4] | outcome [6] | Potency [7] | Potency [8] | Potency [9] | Potency [10] | Potency [11] | Potency [12]

C[C@@H]1C[C@H]2C3C[C@H](F)C4=CC(=O)C=CC4(C)[C@@]3(F)[C@@H](O)CC2(C)[C@@]1(O)C(=O)COC(=O)C(C)(C)C (some centres not stated)
inactive: Potency [1] | Potency [2] | Potency [3] | Potency [13] | outcome [4] | Potency [5] | outcome [6] | Potency [7] | Potency [10] | Potency [16] | Potency [12]
active: Potency [14] 0.0067 µM [inconclusive] | Potency [15] 0.0601 µM | Potency [11] 0.0047 µM

COc1ccc(C(=O)CCC(=O)O)c2ccccc12
inactive: Potency [1] | Potency [2] | Potency [3] | Potency [13] | Potency [5] | outcome [6] | Potency [14] | Potency [7] | Potency [8] | Potency [17] | Potency [9] | Potency [10] | Potency [16]

CC[C@@]1(O)C(=O)OCc2c1cc1n(c2=O)Cc2cc3c([N+](=O)[O-])cccc3nc2-1
active: activation [14] 5.3% [inconclusive] | Potency [8] 0.119 µM | Potency [17] 0.0944 µM | Potency [9] 0.0841 µM
inactive: Potency [1] | Potency [2] | Potency [3] | Potency [13] | outcome [4] | Potency [5] | outcome [6] | Potency [10]

CCC(Cc1c(I)cc(I)c(O)c1I)C(=O)O (configuration not stated)
inactive: Potency [1] | Potency [2] | Potency [3] | Potency [13] | outcome [4] | Potency [5] | outcome [6] | Potency [14] | Potency [7] | Potency [8] | Potency [17] | Potency [9] | Potency [10] | Potency [18] | Potency [15] | Potency [11] | Potency [16] | Potency [12]

Nc1ncnc2c1ncn2CCOCP(=O)(O)O
inactive: Potency [1] | Potency [2] | Potency [3] | Potency [13] | outcome [4] | Potency [5] | outcome [6] | Potency [14] | Potency [7] | Potency [8] | Potency [17] | Potency [9] | Potency [10] | Potency [16]

COc1cc2c(cc1OC)[C@@H](c1ccccc1)CN(C)CC2
active: Potency [8] 23.7 µM
inactive: Potency [1] | Potency [2] | Potency [3] | Potency [13] | outcome [4] | Potency [5] | outcome [6] | Potency [14] | Potency [19] | Potency [7] | Potency [9] | Potency [10] | Potency [15] | Potency [11] | Potency [16] | Potency [12]

CCSc1ccc2c(c1)N(CCCN1CCN(C)CC1)c1ccccc1S2
active: Potency [8] 11.4 µM | Potency [17] 14.3 µM | Potency [9] 11.4 µM
inactive: Potency [1] | Potency [2] | Potency [3] | Potency [13] | outcome [4] | Potency [5] | outcome [6] | Potency [7] | Potency [16]

CN1c2c(nc(N)[nH]c2=O)NCC1CNc1ccc(C(=O)NC(CCC(=O)O)C(=O)O)cc1 (configuration not stated)
inactive: Potency [1] | Potency [2] | Potency [3] | Potency [13] | Potency [5] | outcome [6] | Potency [14] | Potency [19] | Potency [7] | Potency [8] | Potency [17] | Potency [9] | Potency [10] | Potency [18] | Potency [11] | Potency [16] | Potency [12]

Cn1cc(NC(=O)c2cc(NC(=O)c3cc(NC=O)cn3C)cn2C)cc1C(=O)NCCC(=N)N
inactive: Potency [1] | Potency [2] | Potency [3] | Potency [13] | outcome [4] | Potency [5] | outcome [6] | Potency [7] | Potency [8] | Potency [17] | Potency [9] | Potency [10] | Potency [16]

C#CCC(Cc1cnc2nc(N)nc(N)c2n1)c1ccc(C(=O)N[C@@H](CCC(=O)O)C(=O)O)cc1 (some centres not stated)
inactive: Potency [1] | Potency [3] | Potency [20] | Potency [13] | Potency [5] | Potency [14] | Potency [19] | Potency [7] | Potency [18] | Potency [11] | Potency [16] | Potency [12]
active: Potency [8] 0.0106 µM | Potency [17] 0.0168 µM | Potency [9] 0.0237 µM | Potency [10] 0.169 µM

CN1C(=O)CN2CCc3ccccc3C2c2cc(Cl)ccc21 (configuration not stated)
inactive: Potency [1] | Potency [2] | Potency [3] | Potency [13] | outcome [4] | Potency [5] | outcome [6] | Potency [14] | Potency [7] | Potency [17] | Potency [9] | Potency [10] | Potency [16]

CC(=O)Oc1cc(C)c(OC(C)=O)c2ccccc12
active: Potency [8] 21.1 µM | Potency [17] 23.7 µM | Potency [9] 23.7 µM
inactive: Potency [2] | Potency [3] | Potency [20] | Potency [13] | outcome [4] | Potency [5] | outcome [6] | Potency [14] | Potency [7] | Potency [16]

CC(C)CN(C[C@@H](O)[C@H](Cc1ccccc1)NC(=O)O[C@@H]1CCOC1)S(=O)(=O)c1ccc(N)cc1
inactive: Potency [1] | Potency [2] | Potency [3] | Potency [13] | outcome [4] | Potency [5] | outcome [6] | Potency [14] | Potency [19] | Potency [7] | Potency [10] | Potency [15] | Potency [11] | Potency [16] | Potency [12]
active: Potency [18] 26.8 µM

CCN(CC)CCOCCOC(=O)C(CC)(CC)c1ccccc1
inactive: Potency [1] | Potency [2] | Potency [3] | Potency [13] | outcome [4] | Potency [5] | outcome [6] | Potency [7] | Potency [16]
active: Potency [8] 3.35 µM | Potency [17] 1.88 µM | Potency [9] 4.73 µM
